Source: PubChem (The Scripps Research Institute Molecular Screening Center)
FBW7 act = human FBW7 E3 ligase activation, primary screen; Q969H0; AlphaScreen FBW7–phospho-cyclin E peptide binding, activator screen; normalized activity (activation), % at 26.1 µM; 650,000 tested, 0.13% active; in the data active means normalized activity above about 1.9%;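 further: purified mutant Fbw7 with reduced substrate affinity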
Target sequence (Q969H0 whole entry, looked up): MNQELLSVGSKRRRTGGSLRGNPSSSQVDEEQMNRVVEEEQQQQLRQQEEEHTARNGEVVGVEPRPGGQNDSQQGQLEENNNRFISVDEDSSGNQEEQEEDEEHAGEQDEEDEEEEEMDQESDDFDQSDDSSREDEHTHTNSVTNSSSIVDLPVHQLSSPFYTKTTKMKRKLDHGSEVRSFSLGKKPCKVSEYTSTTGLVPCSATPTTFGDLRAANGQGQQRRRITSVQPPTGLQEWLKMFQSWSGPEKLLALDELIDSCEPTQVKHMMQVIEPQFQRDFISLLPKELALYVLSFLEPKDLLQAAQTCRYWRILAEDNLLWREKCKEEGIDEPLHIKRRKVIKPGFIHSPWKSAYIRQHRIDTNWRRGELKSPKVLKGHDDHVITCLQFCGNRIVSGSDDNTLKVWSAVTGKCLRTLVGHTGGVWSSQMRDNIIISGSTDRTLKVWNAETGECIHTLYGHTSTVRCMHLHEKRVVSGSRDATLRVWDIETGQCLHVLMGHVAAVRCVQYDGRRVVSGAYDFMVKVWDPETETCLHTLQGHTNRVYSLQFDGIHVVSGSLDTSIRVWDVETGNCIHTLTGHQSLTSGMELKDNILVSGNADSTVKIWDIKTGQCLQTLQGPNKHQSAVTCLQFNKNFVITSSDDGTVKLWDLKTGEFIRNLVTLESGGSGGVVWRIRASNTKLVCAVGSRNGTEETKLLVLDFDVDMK
GPR151 activ = human GPR151 activation. Q8TDV0. PathHunter beta-arrestin GPR151 cells, luminescence. activation, % at 11.2 µM. 650,000 tested, 1% active; in the data active means activation above about 4.9%
MITF primary = blocks human microphthalmia-associated transcription factor; AlphaScreen MITF homodimerization, bead proximity signal; O75030; 650,000 tested, 0.91% active; inhibition, % at 2.6 µM; in the data active means inhibition above about 50%
TEAD-YAP block = TEAD-YAP interaction inhibition | HEK-TIYL cells, TEAD-Gal4/YAP UAS-luciferase luminescence | inhibition, % at 9.12 µM | 640,000 tested, 1.4% active; in the data active means inhibition above about 32%
MITF inh conf = human MITF inhibition, confirmation; 4,700 tested, 16% active; inhibition, % at 2.6 µM; AlphaScreen MITF homodimerization, biotin/His-MITF beads; shares compounds with MITF primary;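 active means inhibition above a cutoff derived from the DMSO control wells, cut at about 28% in these data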;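 further: inhibitors lower the bead chemiluminescence by keeping MITF from dimerizing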
AS interf DR = counter-screen: compounds optically interfering with AlphaScreen; shares compounds with MITF primary; IC50, µM; AID 1259373; 480 tested, 6% active; AlphaScreen optical interference counterscreen, cell-free; call rule not given here
AS interf ctr = optically interferes with AlphaScreen signal | shares compounds with MITF primary | LysRS AlphaScreen counterscreen, signal interference, triplicate | inhibition, % at 2.6 µM | 4,700 tested, 7.6% active | AID 1259376;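 active means inhibition above a cutoff derived from the DMSO control wells, cut at about 30% in these data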
Numbers stand for hits; – = inactive; · = no result shown. Shown are actives, neighbours in structure and some others; about 3.4% of the full set was active somewhere.

SMILES	FBW7 act	GPR151 activ	MITF primary	TEAD-YAP block	MITF inh conf	AS interf ctr	others
COc1cc([N+](=O)[O-])ccc1-n1c(/C=C/c2ccccc2)nc2ccccc2c1=O	–	–	–	–	·	·
Cc1ccc(/C=C2/C(=O)NC(=O)N(C)C2=O)cc1	–	–	–	–	·	·
CN1CCN(CC#CCOc2ccc(Cl)cc2)CC1	–	–	54	–	–	–
O=c1oc2ccccc2c(O)c1C(c1ccc(N2CCOCC2)cc1)c1c(O)c2ccccc2oc1=O	–	–	–	–	·	·
N#Cc1ccc(NC(=O)COC(=O)COc2ccc3c(c2)CCC3)cc1Cl	–	–	–	–	·	·
COc1ccc(CN2CCN(Cc3cccc(Cl)c3)CC2)cc1Br	–	–	67.9	–	38.9	–	AS interf DR=–
CN1C2CCC1CC(OC(=O)CNC1CCCCC1)C2 (centres undefined)	–	–	55.4	–	–	–
CCC(CC)N1CCN(Cc2ccc(OC)cc2)CC1	–	–	54.2	–	–	–
CCN1CCN(Cc2c(Cl)cccc2Cl)CC1	–	–	68.6	–	–	–
COc1ccc(CC2NCCc3cc(OC)c(OC)cc32)cc1OC (centres undefined)	–	–	84.0	–	100.7	–	AS interf DR=3.42
O=C(Oc1cccc2cccnc12)c1cccc(S(=O)(=O)N2CCOCC2)c1	–	–	–	–	·	·
N#Cc1cc2c(nc1SCC(=O)Nc1ccc(F)cc1)N1CCC2CC1	–	–	–	–	·	·
CC(C)N1CCN(Cc2ccco2)CC1	–	–	61.6	–	–	–
Fc1cccc(CN2CCN(Cc3ccc(Cl)cc3)CC2)c1	–	–	70.0	–	–	–
COc1nc(OC)nc(N2CC3CC(C2)c2cccc(=O)n2C3)n1 (centres undefined)	–	–	–	–	·	·
Cc1nonc1NC(=O)CN1C2CCC1CC(O)(c1ccccc1F)C2 (centres undefined)	–	–	–	–	·	·
CN([N+](=O)[O-])S(=O)(=O)c1cccc(Br)c1	–	–	–	–	·	·
O=C(COc1ccc(Br)cc1)N1CCN(Cc2ccc3c(c2)OCO3)CC1	–	–	63.9	–	–	–
OCCN1CCN(Cc2ccc(Cl)cc2)CC1	–	–	67	–	–	–
CCOc1cc(CN2CCN(C(C)C)CC2)ccc1OC	–	–	54.7	–	–	–
Cc1cc(C=O)c(C)n1Cc1ccccc1	–	–	–	–	·	·
CN1CCN(Cc2coc3ccccc3c2=O)CC1	–	–	51.4	55.5	–	–
O=C(CCCCCN1C(=O)c2ccccc2C1=O)Nc1ccc(Cl)cc1C(=O)c1ccccc1	–	–	–	–	·	·
O=[N+]([O-])c1ccc(N2CCNCC2)cc1NCCO	–	–	–	–	·	·
CCC(C)N1CCN(Cc2cccc(Cl)c2)CC1 (centres undefined)	–	–	–	–	·	·
SMILES	FBW7 act	GPR151 activ	MITF primary	TEAD-YAP block	MITF inh conf	AS interf ctr	others
CN(C)CCc1nnn(C(C)(C)C)n1	–	–	–	–	·	·
CCOC(=O)C1C2NC(=S)N(c3cccc(C)c3C)C1(C)Oc1c(Cl)cc(Cl)cc12 (centres undefined)	–	–	–	–	·	·
Fc1cccc(F)c1CN1CCN(c2ccccc2)CC1	–	–	56.3	–	–	–
CC(C)n1[nH]c(=O)c2c1NC(=O)CSC2c1ccc(F)cc1 (centres undefined)	–	–	–	–	·	·
CCOc1cc(CN2CCN(C(CC)CC)CC2)ccc1OC	–	–	77.7	–	–	–
Cc1[nH]c2ccc(Cl)cc2c1CCN	–	–	–	–	·	·
O=C(O)CCn1cc(C=C2C(=O)NC(=S)NC2=O)c(-c2cccc(Cl)c2)n1	–	–	–	–	·	·
COc1cccc(N2CCN(Cc3ccc([N+](=O)[O-])cc3)CC2)c1	–	–	56.7	–	–	–
FC(F)(F)c1ccccc1CNCCc1ccc2c(c1)OCO2	–	–	54.7	–	–	–
COc1ccc(CN2CCN(Cc3cccc(Cl)c3)CC2)cc1	–	–	82.5	–	–	–
CSc1ccc(CN2CCN(Cc3cccc(Cl)c3)CC2)cc1	–	–	67.0	–	–	–
CCC(C)N1CCN(Cc2ccc(Br)cc2)CC1 (centres undefined)	–	–	71	–	–	–
COc1cc(CN2CCN(C(=O)COc3ccccc3)CC2)cc(OC)c1OC	–	–	–	–	·	·
Cc1cccc(CN2CCN(Cc3cccc(F)c3)CC2)c1	–	–	76.2	–	–	–
CC(C)N1CCN(Cc2cccc([N+](=O)[O-])c2)CC1	–	–	67.4	–	–	–
CC(=O)Oc1cc(C)cc2oc(=O)c3c(c12)CCCC3	–	–	–	–	·	·
CCC(CC)N1CCN(Cc2ccc(OC)c(OC)c2)CC1	–	–	69.0	–	–	–
COc1ccc(-c2nn(Cc3ccccc3)cc2C=O)cc1OC	–	–	–	–	·	·
Cn1cncc1C(O)(c1ccccc1)c1ccccc1	–	–	–	–	·	·
COc1ccc(CN2CCN(C(=O)Cc3ccccc3)CC2)cc1Br	–	–	53	–	–	–
COc1cccc(CCNCc2cc(OC)cc(OC)c2)c1	–	–	55.3	–	–	–
Cn1cccc1CN1CCN(C(=O)COc2ccccc2)CC1	–	–	53	–	–	–
COc1ccccc1CN1CCN(C(C)C)CC1	–	–	66.9	–	–	–
Cc1cccnc1NC(=O)c1c(O)c2c(n(Cc3ccco3)c1=O)CCCC2	–	–	–	–	·	·
N/C(=N\[N+](=O)[O-])N/N=C\c1ccc(-c2ccc(O)c(C(=O)O)c2)o1	–	–	74.6	–	79.1	–	AS interf DR=–
SMILES	FBW7 act	GPR151 activ	MITF primary	TEAD-YAP block	MITF inh conf	AS interf ctr	others
COc1ccc(Br)cc1CNCCc1ccc(OC)c(OC)c1	–	–	–	–	·	·
CC(C)N1CCN(Cc2ccc(F)cc2)CC1	–	–	55	–	–	–
COc1cccc(CN2CCN(C(=O)COc3cccc(C)c3)CC2)c1	–	–	57.3	–	–	–
CCc1ccc(CN2CCN(Cc3cccc(C)c3)CC2)cc1	–	–	–	–	·	·
CC[N+](CC)(CC)CC(=O)Nc1ccc(Br)cc1C(=O)c1ccc(Cl)cc1	–	–	–	–	·	·
Cc1cc(N2C(=O)C3CCCN3C2c2ccccc2C)no1 (centres undefined)	–	–	–	–	·	·
Cc1cccc(CN2CCN(C(=O)COc3ccccc3)CC2)c1	–	–	53.1	–	–	–
COc1ccccc1NC(=O)C(Cl)(Cl)Cl	–	–	–	–	·	·
Cc1ccccc1N1C(=O)CC(=O)NC1=S	–	–	–	–	·	·
